Compounds with a hit are over-represented: about 3.3% of the library has one in this group of screens.
FGF22 binding – FGF22 (human) thermal shift binding; Q9HCT0; recombinant FGF22 thermal shift, SYPRO orange fluorescence; percent of sucrose octasulfate shift, DMSO zero; activity (Tm shift, normalised), % at 9.99 µM; hit rate 1.5% among 340,000; AID 651658;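 active = mean Tm shift, scaled 0 neutral to 100 positive control, at about 1.3% or above, every replicate too, limit read from the data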
Target sequence (Q9HCT0 whole entry, looked up): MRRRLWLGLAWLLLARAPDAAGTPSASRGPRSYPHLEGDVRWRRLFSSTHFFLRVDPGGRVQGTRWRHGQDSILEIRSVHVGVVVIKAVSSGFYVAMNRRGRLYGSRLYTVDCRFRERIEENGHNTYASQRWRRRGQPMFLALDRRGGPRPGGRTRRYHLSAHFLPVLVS
SIRT5 block – sirtuin-5 (human) deacylase inhibition. Purified SirT5, succinyl-peptide AMC, trypsin-coupled fluorescence. inhibition, % at 15 µM. hit rate 1.1% among 330,000. AID 652115; in the data active = inhibition above about 15%
Target sequence (Q9NXA8 whole entry, looked up): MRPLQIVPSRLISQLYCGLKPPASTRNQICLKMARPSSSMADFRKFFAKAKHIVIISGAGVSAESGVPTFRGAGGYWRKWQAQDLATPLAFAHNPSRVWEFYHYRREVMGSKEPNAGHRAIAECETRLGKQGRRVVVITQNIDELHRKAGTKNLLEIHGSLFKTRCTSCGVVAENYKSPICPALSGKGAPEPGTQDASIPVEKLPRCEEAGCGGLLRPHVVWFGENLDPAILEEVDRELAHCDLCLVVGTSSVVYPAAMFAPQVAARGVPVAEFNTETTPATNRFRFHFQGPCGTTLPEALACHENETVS
ERAP1 HTS inh – blocks human ERAP1 aminopeptidase activity. Q9NZ08. hit rate 0.15% among 340,000. AID 652197. recombinant ERAP1, Leu-AMC fluorescence, 60 min. inhibition, % at 10.7 µM;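 active = mean replicate inhibition of at least 30%, or all replicates individually reaching that 30% level; inactive = mean below 30% and not every replicate reaching it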;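 note: 0% = neutral control wells and 100% = L-leucinethiol positive control wells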
CASP6 VEID inh – blocks human caspase-6 cleavage activity; P55212; purified caspase-6, Z-VEID-R110 cleavage fluorescence; inhibition, % at 12.5 µM; hit rate 0.53% among 350,000;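 active = mean inhibition across replicates at least about 35%, with every replicate also reaching that limit, limit read from the data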;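 note: 0% = median of neutral control wells and 100% = no fluorescence left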
INS-1E GSIS act – primary screen for activators of insulin secretion dependent on glucose, INS-1E cells, GLuc reporter luminescence. INS-1E GLuc reporter insulin secretion, 2-3 h. activation, % at 16.6 µM. hit rate 0.61% among 370,000. AID 743287;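 active = lowest replicate activation of at least 40%, so every replicate reaches that level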;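 note: 0% = median of neutral control wells and 100% = median of IBMX positive control wells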
* marks the source's active call; other numbers are inactive results; nt = no result given; + = active, no number.

SMILES	FGF22 binding	SIRT5 block	ERAP1 HTS inh	CASP6 VEID inh	INS-1E GSIS act
CCOP(=O)(OCC)c1cccc(O)c1	45*	-1	-2	1	0
N#CC1(c2ccccc2)CCN(C2CC(=O)N(c3ccc(F)cc3)C2=O)CC1 (stereo unspecified)	nt	nt	nt	nt	-4
CCN1C[C@]2(CO)CC[C@H](OC)[C@@]34C2[C@H](OC)[C@@](O)(C13)[C@@]1(O)C[C@H](OC)[C@H]2C[C@@H]4[C@@H]1[C@H]2OC	0	24*	-4	3	19
CC(=O)N1C[C@@H]2C(c3ccccc3)[C@H](C1)N2CC1CC1 (stereo partly specified)	nt	nt	nt	nt	14
COc1ccc(OC(=O)N(C)C[C@@H]2OCc3ccccc3-c3c(n(C)c4ccccc34)C(=O)N([C@@H](C)CO)C[C@@H]2C)cc1	0	7	-1	8	-25
CN1C(=O)NC(=O)/C(=C/c2ccc([N+](=O)[O-])o2)C1=O	0	2	-2	56*	0
CC(C)(C)NS(=O)(=O)c1ccc(OCC(=O)N2CCN(Cc3ccccc3)CC2)cc1	44*	-2	0	-5	4
CCC(=NC(C)c1ccccc1)c1c(O)[nH]c(=O)[nH]c1=O (stereo unspecified)	0	1	1	2	66*
O=c1oc2ccccc2c(O)c1C(c1ccccn1)c1c(O)c2ccccc2oc1=O	0	7	7	6	-11
CC=Cc1ccc2n(c1=O)C[C@@H]1[C@@H](CO)[C@H](C(=O)OC)[C@H]2N1CC1CC1 (mixture of isomers)	0	-7	1	1	5
COc1cccc2c1C(=O)c1c(O)c3c(c(O)c1C2=O)CC(O)(C(C)=NO)CC3OC1CC(N)C(O)C(C)O1 (stereo unspecified)	0	-1	33*	11	-10
COCCNC(=O)c1c(N)n(Cc2ccco2)c2nc3ccccc3nc12	nt	nt	nt	nt	2
O=C(O)[C@H]1[C@H](CO)[C@H]2Cn3c(ccc(-c4cccnc4)c3=O)[C@@H]1N2S(=O)(=O)c1ccccc1F	0	-6	4	2	11
CC=Cc1ccc2n(c1=O)C[C@H]1[C@H](CO)[C@@H](C(=O)OC)[C@@H]2N1CC1CCCCC1 (mixture of isomers)	0	-2	-2	-1	-15
CC1=NN(c2ccccc2)C(=O)/C1=C/c1c(O)[nH]c(=O)[nH]c1=O	1.4*	7	3	-1	5
COc1cc2c(cc1OC)-c1c(OC)c(OC)cc3c1[C@H](C2)[N+](C)(C)CC3	0	nt	79*	0	-6
Cn1cnc([N+](=O)[O-])c1Sc1ccc([N+](=O)[O-])cc1	43*	-1	3	2	2
COc1ccc(OC(=O)N(C)C[C@H]2OCc3ccccc3-c3c(n(C)c4ccccc34)C(=O)N([C@H](C)CO)C[C@H]2C)cc1	nt	1	0	-1	-22
CN1C(=O)NC(=O)/C(=C/c2ccc([N+](=O)[O-])s2)C1=O	0	6	5	20	nt
O=[N+]([O-])c1ccc(N2CCOCC2)c2cccnc12	0	0	4	-4	75*
N#CC1(c2ccccc2)CCN(C2CC(=O)N(c3ccc4c(c3)OCO4)C2=O)CC1 (stereo unspecified)	44*	0	-2	4	-1
O=C(Cc1cccnc1)N1CCCCN2[C@@H](CO)[C@H](c3ccc(/C=C/c4ccccc4)cc3)[C@@H]2C1	0	2	-4	2	-4
CC=Cc1ccc2n(c1=O)C[C@H]1[C@H](CO)[C@@H](C(=O)N(C)C)[C@@H]2N1C (mixture of isomers)	0	-2	3	57*	24
c1ccc(C2(NC3=NCCO3)CCCCC2)cc1	43*	nt	-2	2	nt
C=CCN1[C@@H]2CN(C(C)=O)C[C@H]1C2c1ccc(Br)cc1 (stereo partly specified)	nt	nt	nt	nt	20
SMILES	FGF22 binding	SIRT5 block	ERAP1 HTS inh	CASP6 VEID inh	INS-1E GSIS act
O=[N+]([O-])c1ccc(N2CCCCC2)c2ncccc12	nt	3	-1	15	-18
C[N+](C)(C)Cc1ccccc1	0	-2	0	76*	nt
COc1ccc(C#Cc2ccc([C@@H]3[C@H](CO)N4CCCCN(C(=O)Cc5ccccc5)C[C@@H]34)cc2)cc1	0	-1	1	-6	-8
COCCCn1c(N)c(C(=O)NCc2ccco2)c2nc3ccccc3nc21	0	nt	nt	98*	-3
COc1cc(C2(C#N)CCN(C)CC2)cc(OC)c1OC	43*	nt	-1	0	nt
COc1ccc(C2(C#N)CCN(C)CC2)cc1	0	-1	4	-1	12
CCOP(=O)(OCC)c1cccc(OP(=O)(c2cccc([N+](=O)[O-])c2)c2cccc([N+](=O)[O-])c2)c1	0	3	nt	-1	-4
C=C1C(=O)OC2CCN3CC=C(COC(=O)C(C)(O)C4(CO4)C1C)C23 (stereo unspecified)	0	3	-3	36*	nt
CCc1ccc(N2C(=O)NC(=O)/C(=C\C=C\c3ccco3)C2=O)cc1	0	-1	0	54*	-12
CSCCC(c1nnnn1-c1ccc2c(c1)OCCO2)N1CCC(n2c(=O)[nH]c3ccccc32)CC1 (stereo unspecified)	0	19*	-13	13	-3
CCCCCCn1c(=O)c(C(=O)Nc2cnccn2)c(O)c2ccccc21	43*	-2	-1	0	3
CCC(CO)(C(=O)OC1C[N+]2(C)CCC1CC2)c1ccccc1 (stereo unspecified)	0	-2	72*	nt	18
CC(C)Oc1ccc(C2C(C#N)=C(N)Oc3c2c(=O)oc2ccccc32)cc1 (stereo unspecified)	nt	nt	nt	nt	-13
CCCCCn1c(=O)c(C(=O)Nc2ccccn2)c(O)c2ccccc21	0	2	-3	-4	-16
NS(=O)(=O)c1ccc(-c2ccc(C=C3C(=O)NC(=S)NC3=O)o2)cc1	0	35*	5	19	-11
CCCCN1C(=O)/C(=C/C=C/c2ccco2)C(=O)NC1=S	nt	38*	7	78*	-16
O=c1ccc2cc(O[C@@H]3O[C@@H](CO)[C@H](O)[C@@H](O)[C@@H]3O)c(O)cc2o1	0	-128	+	2	-13
CCSC1=NN1c1cc(C)nc(N)n1	0	1	1	-3	31
CC(C)NC(=O)N1C[C@@H]2C(c3ccc(Br)cc3)[C@H](C1)N2C (stereo partly specified)	nt	nt	nt	nt	22
COc1cc2c(cc1O)C[C@H]1c3c(cc(O)c(OC)c3-2)CCN1C	-1	-7	-3	6	nt
N#CC1=C(N)Oc2c(c(=O)oc3ccccc23)C1c1ccc([N+](=O)[O-])o1 (stereo unspecified)	43*	-1	11	40*	-7
CCCNC(=O)[C@@H]1[C@@H](CO)[C@@H]2Cn3c(cccc3=O)[C@H]1N2CCC	0	1	0	1	-2
CN1[C@@H]2CN(S(C)(=O)=O)C[C@H]1C2c1ccc(Br)cc1 (stereo partly specified)	nt	nt	nt	nt	-9
